The list is not random: actives were taken first. Their share in the collection is about 2.8%.
Mito fusion yeast = qHTS Assay for Small Molecule Inhibitors of Mitochondrial Division or Activators of Mitochondrial Fusion; AID 485298, 2010; hit rate 0.23% among 320,000; Potency, µM (titrated, usually from 46.1 µM), actives largely listed as activators; S. cerevisiae fusion-defective mutant growth rescue, CellTiterGlo 48 h; note: nearly all actives have a fitted effect of over 45% in size
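Yeast fusion mutant, YPEG (non-fermentable carbon), compound, 48 h at 37C non-permissive; CellTiterGlo added, 10 min RT, luminescence read. Rescued growth = division inhibition.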
GLP-1R agonist = qHTS of GLP-1 Receptor Agonists | Glucagon-like peptide 1 receptor (Homo sapiens), P43220 | AID 624172, 2012 | HEK293 GLP-1R CRE-luciferase, luminescence, 4-6 h; cells express a hypersensitive GLP-1R form | Potency, µM (doses to about 45.6 µM), actives largely listed as activators | hit rate 0.007% among 380,000
Target sequence (P43220 whole entry, looked up): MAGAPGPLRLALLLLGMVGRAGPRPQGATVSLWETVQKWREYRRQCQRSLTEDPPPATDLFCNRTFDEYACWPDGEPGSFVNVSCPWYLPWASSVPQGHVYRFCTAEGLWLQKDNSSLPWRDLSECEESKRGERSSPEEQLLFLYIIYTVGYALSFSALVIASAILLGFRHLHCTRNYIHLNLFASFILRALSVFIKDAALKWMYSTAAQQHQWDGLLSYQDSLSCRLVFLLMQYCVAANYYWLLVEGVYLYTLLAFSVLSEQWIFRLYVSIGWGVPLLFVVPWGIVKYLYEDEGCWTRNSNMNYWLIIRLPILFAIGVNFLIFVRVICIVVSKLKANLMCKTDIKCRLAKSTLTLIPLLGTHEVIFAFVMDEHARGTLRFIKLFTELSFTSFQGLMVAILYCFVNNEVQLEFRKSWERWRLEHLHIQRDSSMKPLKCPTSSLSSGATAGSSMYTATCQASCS
GLP1R cytotox = qHTS of GLP-1 Receptor Inverse Agonists: Cytotox Screen; HEK293 cAMP-luciferase reporter cells, luminescence, 24 h; Potency, µM (doses to about 38.3 µM), most hits filed as inhibitors; hit rate 0.13% among 410,000; AID 624418, 2012;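 note: loss of luciferase light is scored as toxicity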
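To flag toxic compounds, the library was rerun on cells for 24 hr at 37 deg C and 5% CO2. Viability-linked luminescence was captured 12 min after adding luciferase detection reagent.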
GLP1R inv ag = qHTS of GLP-1 Receptor Inverse Agonists (Inhibition Mode). Glucagon-like peptide 1 receptor (Homo sapiens), P43220. HEK293 GLP-1R CRE-luciferase, luminescence, 24 h; GLP-1R form is constitutively active. Potency, µM (series often up to 38.3 µM), most hits filed as inhibitors. hit rate 1.6% among 410,000. AID 624417, 2012; note: nearly all actives have a fitted effect of over 55% in size
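HEK293 cells stably co-expressing a cAMP-responsive luciferase reporter and constitutively active GLP-1R were seeded, incubated 12 h, then exposed to compounds for 24 h at 37 C. Luminescence was read 12 min after detection reagent; inverse agonists lower signal.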
BRCA1 expr up = qHTS Assay to Identify Small Molecule Activators of BRCA1 Expression | hit rate 1.1% among 380,000 | Potency, µM (titrated, usually from 46.1 µM), actives largely listed as activators | MCF7-BRCA1-FFLuc reporter, luminescence, 48 h; response scale: scaled: vehicle 0%, 10 µM genistein 100%; note: nearly all actives have a fitted effect of over 80% in size
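Cells: MCF7-BRCA1-FFLuc, 2000/well. Exposure: 48 h, 37 °C, 5% CO2. Read: luminescence, 15 min post-substrate. Controls: genistein 10 microM (maximal activation), DMSO (neutral).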
Hits are given with their value; 0 = inactive; ? = inconclusive; - = no result shown; [ ] = dose if it differs, or a comment. Calls come from the whole dose curve; as a rule, active = well fitted curve in the direction sought with a large enough effect; inconclusive = small, poorly fitted or top-dose-only effect, or another doubt; inactive = no such curve, though single readings can be large; an effect the other way counts as inactive or inconclusive.

SMILES	Mito fusion yeast	GLP-1R agonist	GLP1R cytotox	GLP1R inv ag	BRCA1 expr up
COc1ccc(CNC(=S)N/N=C(/C)c2ccccc2)cc1	0	0	0	?	7.1µM
O=C(NC1CC(=O)N(c2cccc(F)c2)C1)C1CC1 (configuration not stated)	-	-	0	0	-
Cc1ccc(Cc2cn3cc(-c4ccc(F)cc4)nc3s2)cc1	-	0	0	0	2.2µM
CN(C)/C=C/C(=O)c1ccc(-c2ccc(Cl)cc2Cl)o1	0	0	0	0	11.2µM
O=C(Nc1ccccc1N1CCCC1)c1ccco1	0	0	0	0	0
N#Cc1ccc(NC(=O)Nc2ccc(Cl)cc2)cc1	0	0	0	6.3µM	0
O=C(Nc1cccc(-c2nnc(-c3ccccc3)o2)c1)C1CC1	0	0	0	0	8.91µM
CCCn1nnc(NC(=O)c2ccc(Cl)cc2Cl)n1	0	0	0	0	2.51µM
COc1ccc2c(c1)OC[C@H]1[C@H]2N2C(=O)CN(Cc3ccc(Cl)cc3)C(=O)[C@@]2(C)[C@H]1c1ccccc1	0	0	0	11.2µM	0
COC(=O)c1sc2nc3c(cc2c1N)C(=O)CC(C)(C)C3	0	0	0	0	0
COc1ccc(NS(=O)(=O)c2ccc(N3CCCC3)c(NC(=S)Nc3cccc(C)c3C)c2)cc1	0	0	0	0	0
COc1ccc(N2CCN(C(c3cccs3)c3nnnn3C3CCCC3)CC2)cc1 (configuration not stated)	11µM	0	0	0	0
O=C1NC(=S)SC1=Cc1cc(Br)ccc1O	-	0	?	?	0
COc1ccc(Nc2nc(-c3cccs3)nc3ccccc23)cc1	?	0	0	?	0
O=C(NC1CCCCCCC1)c1cccc(Cl)c1	0	0	0	?	?
S=C1NC2=C(CCC/C2=C\c2ccc(Cl)cc2)C(c2ccc(Cl)cc2)N1 (configuration not stated)	0	0	0	7.94µM	0
CN1CC(=O)N/C1=N/C(=O)Nc1cccc(Cl)c1	?	0	-	-	-
C/C(=N\O)c1sc(-c2ccccc2)nc1C	0	0	0	0	2.5µM
CN1[C@@H]2CC[C@H]1CC(OC(c1ccccc1)c1ccccc1)C2 (some centres not stated)	-	0	-	-	-
O=C(CN1C(=O)NC2(CCCCCC2)C1=O)c1ccc(F)cc1	0	0	0	0	0
CC(=O)Nc1cccc(-c2nnc(-c3ccccc3)o2)c1	0	0	0	0	6.31µM
O=C(COc1cccc2cccnc12)N/N=C1\SCC(=O)N1Cc1ccco1	0	0	0	0	0
O=C(Nc1ccc(OCc2ccccc2)cc1)c1ccccc1	0	0	0	0	0
Cc1ccccc1N(C)S(=O)(=O)c1nnc(NC(=O)c2ccccc2F)s1	5.6µM	0	0	?	0
Cc1ccc(-c2ccc(/C=C(\C#N)C(N)=S)n2C)cc1	0	0	0	0	0
SMILES	Mito fusion yeast	GLP-1R agonist	GLP1R cytotox	GLP1R inv ag	BRCA1 expr up
COc1ccccc1C=NN=C(NN=Cc1ccccc1OC)NN=Cc1ccccc1OC	-	0	5µM	2.2µM	0
C/C(=N\Nc1nncc2ccccc12)c1ccc(C(C)(C)C)cc1	0	0	0	0	2.51µM
CCCCN(C)C(=O)Cc1c(OC)ccc2cc(Br)ccc12	?	0	0	?	0
CC(=O)c1cccc(OCc2cc(C(=O)N(C)CCc3ccccn3)no2)c1	0	0	0	0	0
O=C(c1ccccc1)c1ccccc1NC(=O)c1ccccc1C(=O)O	-	-	0	0	-
C=CCSc1nnc(NC(=O)c2ccc(S(=O)(=O)NCC3CCCO3)cc2)s1 (configuration not stated)	0	0	0	0	0
Cc1ccsc1C(=O)N1CCCC(CO)(Cc2ccccc2)C1 (configuration not stated)	0	0	0	0	0
CC(=O)NCC1(c2ccccc2)CCN(CC2COc3ccccc3O2)CC1 (configuration not stated)	-	0	0	0	0
COc1cccc2sc(N(Cc3cccnc3)C(=O)c3ccco3)nc12	-	-	0	0	-
CS(=O)(=O)c1ccc2nnn(OCC(=O)Nc3ccc(Br)cc3Br)c2c1	0	0	0	10µM	0
O=C(Nc1cc(Br)ccc1O)c1cc(-c2ccco2)on1	0	0	0	0	0
COc1cc(OC)cc(C(=O)Nc2ccc3c(c2)OCCO3)c1	0	0	0	0	12.6µM
COc1cc(C)ccc1OCCCOc1ccccc1Cl	0	0	0	?	13µM
O=C(Cn1cc(SCc2cccc(F)c2)c2ccccc21)N1CCOCC1	-	-	0	?	-
CC(C)(C)c1ccc(OCCCC(=O)Nc2cccc(S(=O)(=O)N3CCOCC3)c2)cc1	0	0	0	7.94µM	0
COc1cccc(C2Nc3ccccc3C(=O)N2c2ccc(F)cc2)c1O (configuration not stated)	0	0	0	0	7.9µM
Clc1ccc(-c2cn3cccnc3n2)cc1	0	0	0	0	?
Clc1ccc(CCNC(c2nnc(-c3ccccc3)o2)c2ccccc2Cl)cc1 (configuration not stated)	-	-	0	?	-
CCCCCCOc1ccc(/C(C)=N/NC2=NCCN2)cc1[N+](=O)[O-]	0	0	?	?	0
CN(c1ncc(C(F)(F)F)cc1Cl)N1C(=O)C2ONC3(C(=O)CC(C)(C)CC3=O)C2C1=O (configuration not stated)	0	0	0[7.66 µM]	0[7.66 µM]	0
Cc1cccc(OCCNC(=O)c2cccc(Oc3ccc(C(F)(F)F)cc3[N+](=O)[O-])c2)c1	0	0	0	2.5µM	0
C=C(C)CNC(=S)N/N=C(\C)c1ccc(OC)cc1	0	0	?	5.6µM	0
COc1ccc(NC(=O)C(C2CC2)n2c(=O)c(-c3cc4ccccc4[nH]3)nc3ccccc32)cc1 (configuration not stated)	-	-	0	?	-
O=C(Nc1nc(-c2ccccc2)cs1)C1CCCCN1S(=O)(=O)c1ccccc1 (configuration not stated)	0	0	0	?	0
CCc1cccc(NC(=O)C2CCCN(c3ncnc4c3nc3n4CCCCC3)C2)c1 (configuration not stated)	0	0	0	6.3µM	0
SMILES	Mito fusion yeast	GLP-1R agonist	GLP1R cytotox	GLP1R inv ag	BRCA1 expr up
COC(=O)[C@@]12CCCCN1[C@H](c1ccc(-c3ccccc3)cc1)[C@H]1C(=O)N(C)C(=O)[C@H]12	?	0	0	0	0
N/C(=N\S(=O)(=O)c1cc(C(F)(F)F)cc(C(F)(F)F)c1)c1ccc(Cl)cc1	0	0	?	2.5µM	0
CC(=O)c1ccc(N2CCN(c3ncccn3)CC2)c([N+](=O)[O-])c1	0	0	0	0	0
C#CCNC(=O)C[C@@H]1C[C@@]2(C(=O)OC)CCCCC=C2N(Cc2ccc(Cl)cc2Cl)C1=O	-	0	0	?	0
Cc1cc(C)n(CC(O)Cn2c3ccccc3c3ccccc32)n1 (configuration not stated)	15.8µM	0	0	10µM	0
CCN1CCN(c2ncc3c(n2)CCN(Cc2ccc(Br)s2)C3)CC1	-	-	0	3.2µM	-

Assay outcomes as filed in PubChem.
